# Laboratory results as given in publication PMC7862700, “An all-to-all approach to the identification of sequence-specific readers for epigenetic DNA modifications on cytosine”.
# Columns and labels:
# Assay in all cases: DAPPL (digital affinity profiling via proximity ligation, sequencing); 10 mM Tris-HCl pH 7.5, 50 mM NaCl, 1 mM DTT, 4% glycerol, room temperature, 30 min; GST-TFs on glutathione beads, 16-mer random dsDNA library, 0.1% formaldehyde crosslink after washing; high values mean tight binding
# [1] = biological target: T1, FEV (Homo sapiens, UniProt Q99581 1-238); settings: protein: recombinant; tags: N-terminal GST; dsDNA, one strand shown
# T1 sequence: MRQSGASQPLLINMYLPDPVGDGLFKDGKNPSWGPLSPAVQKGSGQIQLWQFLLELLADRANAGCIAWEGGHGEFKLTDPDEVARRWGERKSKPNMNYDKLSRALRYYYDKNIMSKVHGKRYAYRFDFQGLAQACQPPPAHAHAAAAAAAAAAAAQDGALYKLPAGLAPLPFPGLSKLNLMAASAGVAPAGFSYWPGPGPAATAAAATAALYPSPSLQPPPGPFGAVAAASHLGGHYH
# Outline: (§1)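 Binding signal is each hexamer's read frequency for a factor divided by its frequency in the tag-only sample. The factors were GST-fused human transcription factors from yeast, captured on glutathione beads, DNA-barcoded and pooled with that sample. Pools were incubated with 200 nmole of a random double-stranded 16-mer DNA library in Tris/NaCl/DTT/glycerol buffer at room temperature for 30 min, then washed, crosslinked with 0.1% formaldehyde, proximity-ligated with BsaI/T4 ligase (1 h, 37 °C), PCR-amplified and sequenced on an Illumina NextSeq500.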
# [2] = biological target: ETV5 (Homo sapiens, UniProt P41161 1-510); settings: protein: recombinant; tags: N-terminal GST; dsDNA, one strand shown
# Outline: as §1
# [3] = biological target: HSF1 (Homo sapiens, UniProt Q00613 1-529); settings: protein: recombinant; tags: N-terminal GST; chain copies: 3; dsDNA, one strand shown
# Outline: as §1
# [4] = biological target: T2, SPIC (Homo sapiens, UniProt Q8N5J4 1-248); settings: protein: recombinant; tags: N-terminal GST; dsDNA, one strand shown
# T2 sequence: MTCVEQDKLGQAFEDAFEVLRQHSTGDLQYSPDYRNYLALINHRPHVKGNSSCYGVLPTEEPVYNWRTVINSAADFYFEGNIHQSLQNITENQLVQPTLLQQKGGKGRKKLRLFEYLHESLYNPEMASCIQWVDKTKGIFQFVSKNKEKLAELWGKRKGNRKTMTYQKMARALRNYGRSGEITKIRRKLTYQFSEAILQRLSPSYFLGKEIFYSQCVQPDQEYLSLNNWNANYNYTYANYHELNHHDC
# Outline: as §1
# [5] = biological target: ELF4 (Homo sapiens, UniProt Q99607 1-663); settings: protein: recombinant; tags: N-terminal GST; dsDNA, one strand shown
# Outline: as §1
# [6] = biological target: T3, ELK4 (Homo sapiens, UniProt P28324-2 1-405); settings: protein: recombinant; tags: N-terminal GST; dsDNA, one strand shown
# T3 sequence: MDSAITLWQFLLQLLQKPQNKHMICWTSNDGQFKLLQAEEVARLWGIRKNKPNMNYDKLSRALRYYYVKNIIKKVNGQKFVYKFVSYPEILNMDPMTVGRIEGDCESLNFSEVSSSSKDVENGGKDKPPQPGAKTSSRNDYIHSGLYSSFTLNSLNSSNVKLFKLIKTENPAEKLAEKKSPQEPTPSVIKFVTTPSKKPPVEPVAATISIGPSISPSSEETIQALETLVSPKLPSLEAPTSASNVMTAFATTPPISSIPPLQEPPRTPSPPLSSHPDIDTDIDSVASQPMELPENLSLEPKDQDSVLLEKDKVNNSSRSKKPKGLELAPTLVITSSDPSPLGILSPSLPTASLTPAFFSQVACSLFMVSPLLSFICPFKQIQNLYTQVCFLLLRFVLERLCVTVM
# Outline: as §1
# [7] = biological target: T4, ETV2 (Homo sapiens, UniProt O00321 1-342); settings: protein: recombinant; tags: N-terminal GST; dsDNA, one strand shown
# T4 sequence: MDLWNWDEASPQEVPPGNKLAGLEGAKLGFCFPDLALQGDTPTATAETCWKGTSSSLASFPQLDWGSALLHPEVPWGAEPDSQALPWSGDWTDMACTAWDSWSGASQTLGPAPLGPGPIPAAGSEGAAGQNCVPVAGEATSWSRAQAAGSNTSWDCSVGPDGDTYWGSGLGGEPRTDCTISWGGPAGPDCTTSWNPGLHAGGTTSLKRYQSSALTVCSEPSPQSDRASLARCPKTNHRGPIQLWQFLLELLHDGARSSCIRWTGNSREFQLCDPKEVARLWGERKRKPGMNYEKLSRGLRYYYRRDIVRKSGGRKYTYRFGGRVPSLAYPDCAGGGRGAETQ
# Outline: as §1
# [8] = biological target: T5, ELF3 (Homo sapiens, UniProt P78545 1-371); settings: protein: recombinant; tags: N-terminal GST; dsDNA, one strand shown
# T5 sequence: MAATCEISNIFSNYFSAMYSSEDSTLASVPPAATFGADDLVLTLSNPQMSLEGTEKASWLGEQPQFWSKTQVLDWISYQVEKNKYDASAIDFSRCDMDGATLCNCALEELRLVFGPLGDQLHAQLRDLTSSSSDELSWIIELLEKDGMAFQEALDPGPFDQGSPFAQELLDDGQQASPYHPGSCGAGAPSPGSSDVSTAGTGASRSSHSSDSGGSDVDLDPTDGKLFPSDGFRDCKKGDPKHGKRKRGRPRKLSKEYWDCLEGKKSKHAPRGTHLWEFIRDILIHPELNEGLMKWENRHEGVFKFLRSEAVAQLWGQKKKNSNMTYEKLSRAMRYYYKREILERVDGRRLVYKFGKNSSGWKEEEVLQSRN
# Outline: as §1
# [9] = biological target: CRX (Homo sapiens, UniProt O43186 1-299); settings: protein: recombinant; tags: N-terminal GST; dsDNA, one strand shown
# Outline: as §1
# [10] = biological target: ETV1 (Homo sapiens, UniProt P50549 1-477); settings: protein: recombinant; tags: N-terminal GST; dsDNA, one strand shown
# Outline: as §1
# Chain of ELF4 (Q99607 whole entry): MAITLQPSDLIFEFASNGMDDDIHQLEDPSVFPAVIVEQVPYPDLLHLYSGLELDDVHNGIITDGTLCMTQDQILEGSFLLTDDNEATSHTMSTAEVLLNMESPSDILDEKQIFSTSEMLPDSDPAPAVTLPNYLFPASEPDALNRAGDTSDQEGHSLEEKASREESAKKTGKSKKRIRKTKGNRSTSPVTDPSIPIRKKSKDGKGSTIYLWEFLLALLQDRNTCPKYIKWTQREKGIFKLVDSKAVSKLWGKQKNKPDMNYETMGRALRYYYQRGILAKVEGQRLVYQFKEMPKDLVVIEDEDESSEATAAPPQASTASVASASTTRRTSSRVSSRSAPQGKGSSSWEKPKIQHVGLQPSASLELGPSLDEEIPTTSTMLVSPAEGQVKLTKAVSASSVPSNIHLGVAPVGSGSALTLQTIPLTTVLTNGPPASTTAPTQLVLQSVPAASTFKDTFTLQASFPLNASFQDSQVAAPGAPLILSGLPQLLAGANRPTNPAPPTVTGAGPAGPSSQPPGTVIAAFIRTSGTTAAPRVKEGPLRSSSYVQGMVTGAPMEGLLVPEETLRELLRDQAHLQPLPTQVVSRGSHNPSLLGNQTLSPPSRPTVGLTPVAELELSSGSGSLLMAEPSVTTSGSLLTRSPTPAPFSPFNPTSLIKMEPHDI
# Chain of CRX (O43186 whole entry): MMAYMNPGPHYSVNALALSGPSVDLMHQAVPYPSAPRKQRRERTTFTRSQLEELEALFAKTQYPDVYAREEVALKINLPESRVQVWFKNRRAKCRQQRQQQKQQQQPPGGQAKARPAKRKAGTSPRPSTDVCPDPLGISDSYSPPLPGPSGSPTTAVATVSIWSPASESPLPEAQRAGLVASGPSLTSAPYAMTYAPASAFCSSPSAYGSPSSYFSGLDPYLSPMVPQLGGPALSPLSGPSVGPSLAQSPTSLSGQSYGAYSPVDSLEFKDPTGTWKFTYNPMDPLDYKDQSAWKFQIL
# Chain of ETV1 (P50549 whole entry): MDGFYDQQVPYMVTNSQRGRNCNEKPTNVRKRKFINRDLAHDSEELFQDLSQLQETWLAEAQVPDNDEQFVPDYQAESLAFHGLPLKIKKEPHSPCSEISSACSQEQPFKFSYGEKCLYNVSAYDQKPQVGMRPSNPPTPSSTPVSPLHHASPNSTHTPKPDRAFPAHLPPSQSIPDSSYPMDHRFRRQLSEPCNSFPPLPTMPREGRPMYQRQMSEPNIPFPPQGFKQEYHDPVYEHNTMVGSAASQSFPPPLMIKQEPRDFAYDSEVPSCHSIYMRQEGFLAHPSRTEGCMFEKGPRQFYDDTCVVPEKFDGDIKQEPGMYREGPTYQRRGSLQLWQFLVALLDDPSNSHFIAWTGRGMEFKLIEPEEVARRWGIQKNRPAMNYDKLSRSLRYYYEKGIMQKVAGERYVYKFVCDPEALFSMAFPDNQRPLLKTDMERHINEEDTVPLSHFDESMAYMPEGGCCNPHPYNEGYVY
# Chain of ETV5 (P41161 whole entry): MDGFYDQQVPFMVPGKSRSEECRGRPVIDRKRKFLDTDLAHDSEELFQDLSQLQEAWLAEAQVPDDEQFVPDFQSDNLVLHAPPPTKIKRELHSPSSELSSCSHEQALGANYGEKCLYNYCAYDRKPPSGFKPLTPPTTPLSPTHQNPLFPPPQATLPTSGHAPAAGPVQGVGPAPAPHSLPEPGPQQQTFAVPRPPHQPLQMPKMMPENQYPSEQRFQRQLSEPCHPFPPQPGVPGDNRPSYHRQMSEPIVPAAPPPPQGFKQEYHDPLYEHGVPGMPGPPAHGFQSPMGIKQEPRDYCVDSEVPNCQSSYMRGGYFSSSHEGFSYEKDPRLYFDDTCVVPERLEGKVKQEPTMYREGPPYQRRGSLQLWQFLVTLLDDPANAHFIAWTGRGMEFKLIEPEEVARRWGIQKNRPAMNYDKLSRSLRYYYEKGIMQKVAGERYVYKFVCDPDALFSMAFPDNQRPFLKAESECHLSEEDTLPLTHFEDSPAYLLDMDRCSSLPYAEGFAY
# Chain of HSF1 (Q00613 whole entry): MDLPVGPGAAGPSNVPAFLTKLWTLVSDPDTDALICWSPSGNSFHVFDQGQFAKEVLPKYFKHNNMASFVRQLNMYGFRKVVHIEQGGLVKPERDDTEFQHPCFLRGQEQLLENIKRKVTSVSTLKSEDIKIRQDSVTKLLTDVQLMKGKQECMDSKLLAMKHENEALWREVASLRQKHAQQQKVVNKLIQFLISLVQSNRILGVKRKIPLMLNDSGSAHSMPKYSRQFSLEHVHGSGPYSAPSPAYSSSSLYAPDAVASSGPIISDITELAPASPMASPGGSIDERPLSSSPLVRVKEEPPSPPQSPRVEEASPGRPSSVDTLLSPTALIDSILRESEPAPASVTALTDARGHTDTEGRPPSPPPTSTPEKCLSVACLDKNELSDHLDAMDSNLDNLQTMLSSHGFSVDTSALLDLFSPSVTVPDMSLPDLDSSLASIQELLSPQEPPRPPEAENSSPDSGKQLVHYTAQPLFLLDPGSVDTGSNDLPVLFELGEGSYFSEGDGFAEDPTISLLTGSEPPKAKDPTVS
sequence,measurement,setting,value
TCTCCG,binding signal,[1],"1.69 fold enrichment (6-mer frequency, TF over GST control)"
same,binding signal,[2],"1.61 fold enrichment (6-mer frequency, TF over GST control)"
same,binding signal,[3],"1.43 fold enrichment (6-mer frequency, TF over GST control)"
same,binding signal,[4],"1.55 fold enrichment (6-mer frequency, TF over GST control)"
same,binding signal,[5],"1.59 fold enrichment (6-mer frequency, TF over GST control)"
same,binding signal,[6],"1.68 fold enrichment (6-mer frequency, TF over GST control)"
same,binding signal,[7],"1.47 fold enrichment (6-mer frequency, TF over GST control)"
same,binding signal,[8],"1.2 fold enrichment (6-mer frequency, TF over GST control)"
same,binding signal,[9],"1.37 fold enrichment (6-mer frequency, TF over GST control)"
same,binding signal,[10],"1.48 fold enrichment (6-mer frequency, TF over GST control)"
